Measured values from the supplement of paper PMC6658780.
Counter-ions that a name gives are not always drawn. ± gives the standard deviation of the averaged measurements.

These molecules were tested on Klebsiella pneumoniae KPC-119 (assay: percent growth inhibition of drug alone vs DMSO control; higher = more growth inhibition). Conditions: antibiotic (0.125x MIC): none (0.1% DMSO); 7 µM.

| SMILES | percent growth inhibition of drug alone [%] |
| --- | --- |
| O=c1[nH]c(=O)n([C@H]2C[C@H](O)[C@@H](CO)O2)cc1F [Floxuridine] | 34.2 ± 2.8 |
| CC(C)NC[C@H](O)COc1ccc(CC(N)=O)cc1 [(S)-(-)-Atenolol] | 0.932 ± 4.5 |
| Oc1c(Cl)cc(Cl)c(Cl)c1Cc1c(O)c(Cl)cc(Cl)c1Cl [Hexachlorophene] | 0.779 ± 4.2 |
| O=C(O)c1cn(-c2ccc(F)cc2)c2cc(N3CCNCC3)c(F)cc2c1=O [Sarafloxacin] | 56.9 ± 1.9 |
| CN(C)c1ccc(O)c2c1C[C@H]1C[C@H]3[C@H](N(C)C)C(O)=C(C(N)=O)C(=O)[C@@]3(O)C(O)=C1C2=O [Minocycline hydrochloride] | 10.9 ± 1.6 |
| CN[C@@H]1[C@@H](O[C@H]2O[C@H](CO)[C@@H](N)[C@H](O)[C@H]2O)OC2C[C@@H](N)[C@@H](O[C@H]3[C@H](O)[C@@H](O)[C@H](N)C[C@@H]3N)OC2[C@@H]1O (some centres not stated) [Apramycin] | 4.95 ± 5.6 |
| CC(C)Nc1cccnc1N1CCN(C(=O)c2cc3cc(NS(C)(=O)=O)ccc3[nH]2)CC1 [Delavirdine] | -0.164 ± 2.9 |
| CC[C@H]1OC(=O)[C@H](C)[C@@H](O[C@H]2C[C@@](C)(OC)[C@@H](O)[C@H](C)O2)[C@H](C)[C@@H](O[C@@H]2O[C@H](C)C[C@H](N(C)C)[C@H]2O)[C@](C)(O)C[C@@H](C)CN(C)[C@H](C)[C@@H](O)[C@]1(C)O [Azithromycin] | 5.21 ± 1.8 |
| O=C1OCCN1/N=C/c1ccc([N+](=O)[O-])o1 [Furazolidone] | 18.3 ± 1.2 |
| CN(C)CCOC(c1ccc(Cl)cc1)c1ccccn1 (configuration not stated) [Carbinoxamine maleate salt] | -6.88 ± 0.94 |
| CO[C@@]1(NC(=O)CSCC#N)C(=O)N2C(C(=O)O)=C(CSc3nnnn3C)CS[C@@H]21 [Cefmetazole sodium salt] | 2.72 ± 1.2 |
| NC[C@@H]1O[C@H](O[C@H]2[C@@H](O)[C@H](O[C@@H]3[C@@H](O)[C@H](N)C[C@H](N)[C@H]3O[C@H]3O[C@H](CO)[C@@H](O)[C@H](O)[C@H]3N)O[C@@H]2CO)[C@H](N)[C@@H](O)[C@@H]1O [Paromomycin sulfate] | -0.033 ± 0.073 |
| CO[C@H]1/C=C/O[C@@]2(C)Oc3c(C)c(O)c4c(O)c(c(/C=N/N5CCN(C6CCCC6)CC5)c(O)c4c3C2=O)NC(=O)/C(C)=C\C=C\[C@H](C)[C@H](O)[C@@H](C)[C@@H](O)[C@@H](C)[C@H](OC(C)=O)[C@@H]1C [Rifapentine] | 2.17 ± 1.7 |
| CO[C@H]1/C=C/O[C@@]2(C)Oc3c(C)c(O)c4c(O)c(c5c(nc6cc(C)ccn65)c4c3C2=O)NC(=O)/C(C)=C\C=C\[C@H](C)[C@H](O)[C@@H](C)[C@@H](O)[C@@H](C)[C@H](OC(C)=O)[C@@H]1C [Rifaximin] | 18.5 ± 1.3 |
| CCOC(=O)OC(C)OC(=O)[C@@H]1N2C(=O)[C@@H](NC(=O)[C@H](N)c3ccccc3)[C@H]2SC1(C)C (some centres not stated) [Bacampicillin hydrochloride] | 0.511 ± 1.4 |
| OCCOCCN1CCN(C2=Nc3ccccc3Sc3ccccc32)CC1 [Quetiapine hemifumarate] | -3.12 ± 4 |
| CCC[C@@H]1C[C@@H](C(=O)N[C@@H]([C@H]2O[C@H](SC)[C@H](O)[C@@H](O)[C@H]2O)[C@H](C)Cl)N(C)C1 [Clindamycin hydrochloride] | 12 ± 1.4 |
| CC[C@H]1OC(=O)[C@H](C)[C@@H](O[C@H]2C[C@@](C)(OC)[C@@H](O)[C@H](C)O2)[C@H](C)[C@@H](O[C@@H]2O[C@H](C)C[C@H](N(C)C)[C@H]2O)[C@](C)(OC)C[C@@H](C)C(=O)[C@H](C)[C@@H](O)[C@]1(C)O [Clarithromycin] | 0.744 ± 2.4 |
| CC(=O)OC[C@H]1O[C@@H]([S-])[C@H](OC(C)=O)[C@@H](OC(C)=O)[C@@H]1OC(C)=O.CCP(CC)CC.[Au+] [Auranofin] | 10 ± 0.89 |
| CO/N=C(\C(=O)N[C@@H]1C(=O)N2C(C(=O)O)=C(COC(C)=O)CS[C@H]12)c1csc(N)n1 [Cefotaxime sodium salt] | 4.98 ± 2 |
| CO[C@H]1/C=C/O[C@@]2(C)Oc3c(C)c(O)c4c(c3C2=O)C2=NC3(CCN(CC(C)C)CC3)NC2=C(NC(=O)/C(C)=C\C=C\[C@H](C)[C@H](O)[C@@H](C)[C@@H](O)[C@@H](C)[C@H](OC(C)=O)[C@@H]1C)C4=O [Rifabutin] | 8.64 ± 2.6 |

Same assay, conditions: antibiotic (0.125x MIC): none (0.1% DMSO); 20 µM

| SMILES | percent growth inhibition of drug alone [%] |
| --- | --- |
| O=c1[nH]c(=O)n([C@H]2C[C@H](O)[C@@H](CO)O2)cc1F [Floxuridine] | 92.8 ± 5.4 |
| CC(C)NC[C@H](O)COc1ccc(CC(N)=O)cc1 [(S)-(-)-Atenolol] | -0.0403 ± 1.4 |
| Oc1c(Cl)cc(Cl)c(Cl)c1Cc1c(O)c(Cl)cc(Cl)c1Cl [Hexachlorophene] | 18.8 ± 7.5 |
| O=C(O)c1cn(-c2ccc(F)cc2)c2cc(N3CCNCC3)c(F)cc2c1=O [Sarafloxacin] | 98.9 ± 1.1 |
| CN(C)c1ccc(O)c2c1C[C@H]1C[C@H]3[C@H](N(C)C)C(O)=C(C(N)=O)C(=O)[C@@]3(O)C(O)=C1C2=O [Minocycline hydrochloride] | 52.8 ± 2.3 |
| CN[C@@H]1[C@@H](O[C@H]2O[C@H](CO)[C@@H](N)[C@H](O)[C@H]2O)OC2C[C@@H](N)[C@@H](O[C@H]3[C@H](O)[C@@H](O)[C@H](N)C[C@@H]3N)OC2[C@@H]1O (some centres not stated) [Apramycin] | 52.9 ± 1.4 |
| CC(C)Nc1cccnc1N1CCN(C(=O)c2cc3cc(NS(C)(=O)=O)ccc3[nH]2)CC1 [Delavirdine] | -1.86 ± 1 |
| CC[C@H]1OC(=O)[C@H](C)[C@@H](O[C@H]2C[C@@](C)(OC)[C@@H](O)[C@H](C)O2)[C@H](C)[C@@H](O[C@@H]2O[C@H](C)C[C@H](N(C)C)[C@H]2O)[C@](C)(O)C[C@@H](C)CN(C)[C@H](C)[C@@H](O)[C@]1(C)O [Azithromycin] | 21.1 ± 1 |
| O=C1OCCN1/N=C/c1ccc([N+](=O)[O-])o1 [Furazolidone] | 39.8 ± 1.6 |
| CN(C)CCOC(c1ccc(Cl)cc1)c1ccccn1 (configuration not stated) [Carbinoxamine maleate salt] | -3.08 ± 0.79 |
| CO[C@@]1(NC(=O)CSCC#N)C(=O)N2C(C(=O)O)=C(CSc3nnnn3C)CS[C@@H]21 [Cefmetazole sodium salt] | 32.6 ± 2.3 |
| NC[C@@H]1O[C@H](O[C@H]2[C@@H](O)[C@H](O[C@@H]3[C@@H](O)[C@H](N)C[C@H](N)[C@H]3O[C@H]3O[C@H](CO)[C@@H](O)[C@H](O)[C@H]3N)O[C@@H]2CO)[C@H](N)[C@@H](O)[C@@H]1O [Paromomycin sulfate] | 41.3 ± 0.58 |
| CO[C@H]1/C=C/O[C@@]2(C)Oc3c(C)c(O)c4c(O)c(c(/C=N/N5CCN(C6CCCC6)CC5)c(O)c4c3C2=O)NC(=O)/C(C)=C\C=C\[C@H](C)[C@H](O)[C@@H](C)[C@@H](O)[C@@H](C)[C@H](OC(C)=O)[C@@H]1C [Rifapentine] | 34.82 ± 0.22 |
| CO[C@H]1/C=C/O[C@@]2(C)Oc3c(C)c(O)c4c(O)c(c5c(nc6cc(C)ccn65)c4c3C2=O)NC(=O)/C(C)=C\C=C\[C@H](C)[C@H](O)[C@@H](C)[C@@H](O)[C@@H](C)[C@H](OC(C)=O)[C@@H]1C [Rifaximin] | 71.9 ± 2.4 |
| CCOC(=O)OC(C)OC(=O)[C@@H]1N2C(=O)[C@@H](NC(=O)[C@H](N)c3ccccc3)[C@H]2SC1(C)C (some centres not stated) [Bacampicillin hydrochloride] | -0.333 ± 0.47 |
| OCCOCCN1CCN(C2=Nc3ccccc3Sc3ccccc32)CC1 [Quetiapine hemifumarate] | -3.25 ± 2.9 |
| CCC[C@@H]1C[C@@H](C(=O)N[C@@H]([C@H]2O[C@H](SC)[C@H](O)[C@@H](O)[C@H]2O)[C@H](C)Cl)N(C)C1 [Clindamycin hydrochloride] | 28.5 ± 0.74 |
| CC[C@H]1OC(=O)[C@H](C)[C@@H](O[C@H]2C[C@@](C)(OC)[C@@H](O)[C@H](C)O2)[C@H](C)[C@@H](O[C@@H]2O[C@H](C)C[C@H](N(C)C)[C@H]2O)[C@](C)(OC)C[C@@H](C)C(=O)[C@H](C)[C@@H](O)[C@]1(C)O [Clarithromycin] | 3.19 ± 2.3 |
| CC(=O)OC[C@H]1O[C@@H]([S-])[C@H](OC(C)=O)[C@@H](OC(C)=O)[C@@H]1OC(C)=O.CCP(CC)CC.[Au+] [Auranofin] | 50.22 ± 0.3 |
| CO/N=C(\C(=O)N[C@@H]1C(=O)N2C(C(=O)O)=C(COC(C)=O)CS[C@H]12)c1csc(N)n1 [Cefotaxime sodium salt] | 37.8 ± 0.86 |
| CO[C@H]1/C=C/O[C@@]2(C)Oc3c(C)c(O)c4c(c3C2=O)C2=NC3(CCN(CC(C)C)CC3)NC2=C(NC(=O)/C(C)=C\C=C\[C@H](C)[C@H](O)[C@@H](C)[C@@H](O)[C@@H](C)[C@H](OC(C)=O)[C@@H]1C)C4=O [Rifabutin] | 73.8 ± 3.7 |
